PubChem BioAssay (NCI)
The panel holds about 83,000 compounds, 20% with a hit somewhere; the sample as a whole holds those more often.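 The endpoint reported here, percent growth, reads 100 for growth as untreated, 0 for no net growth and -100 for all cells dead.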 Unmarked numbers belong to inactive results. Calls of active or inactive are those of the source. How the source made its calls: active means growth percent below 10; inactive means the rest.

tested on: RPMI-8226 leukemia; experiment: NCI-60 one-dose screen, 48 h (100 = growth as untreated, 0 = no growth, -100 = all killed); conditions: 10 µM unless noted

| SMILES | growth |
| --- | --- |
| COc1ccc(C2C3CCc4ccccc4C3=NN2C(=O)c2cc(OC)c(OC)c(OC)c2)cc1O (stereo not drawn) | 45.7% |
| CCOC(=O)c1ccc(NC(=O)NC2=NCCS2)cc1 | 13.9% |
| CC(C)COC(=O)NC(C)(C)C | 103% |
| Cn1c(=O)c2[nH]c(Cc3ccc4c(c3)OCO4)nc2n(C)c1=O | 88.8% |
| Nc1nc(N)c2c(n1)NC(c1sc(Cl)nc1Cl)CC(c1ccc3c(c1)OCO3)=N2 (stereo not drawn) | 27.1% |
| Cc1ccccc1N1C(c2ccccc2)=NNC12C=CC(=O)c1c(O)cccc12 (stereo not drawn) | 83.8% |
| Nc1nc(N)c2c(n1)NC(c1sc(Cl)nc1Cl)CC(c1ccccc1)=N2 (stereo not drawn) | 45.3% |
| C=C1NC(=O)C(C(C)CC)NC(=O)C2CSCC(NC(=O)CCC(=O)O)C(=O)NC(Cc3ccccc3)C(=O)NC(C)C(=O)NC(CC(C)CC)C(=O)NC(C(=O)NC(Cc3ccccc3)C(=O)N3CCCC3C(=O)N2)C(C)OC(=O)C(CO)NC(=O)C(C(O)COC)N(C)C(=O)C(C(C)C)NC(=O)C(CC(C)CC)NC1=O (stereo not drawn) | 25.3% [6 µM] |
| Cc1nc2c(-c3cnc(N)nc3)nc(N3CCOCC3)nc2n1C(C)C | 12.8% |
| C=CC[C@]1(O)CC[C@H]2[C@@H]3CCc4cc(O)ccc4[C@H]3CC[C@@]21C | 86.5% |
| COS(=O)(=O)CCN(CCOS(C)(=O)=O)S(C)(=O)=O | 99.8% |
| Cc1nc2ccc(Nc3nc(NCCN4CCOCC4)nc(Nc4ccc(F)cc4)n3)cc2n1Cc1ccccc1 | 3.11% (active) |
| COC1CC(N)C2OC(c3ccccc3)OCC2O1 (stereo not drawn) | 92.8% |
| COc1ccc2[nH]cc(C(c3ccc(Cl)cc3)N3CCCC3)c2c1 (stereo not drawn) | 85.9% |
| CCOP(=O)(O)OP(=O)(O)OCC | 95.8% |
| COc1cccc(/C=N/N=C(N)N)c1 | 104% |
| COc1ccc(C2CC(c3ccc(Nc4ccnc5cc(Cl)ccc45)cc3)=NN2c2ccccc2)cc1 (stereo not drawn) | 70.5% |
| CC1=C(O)C(=O)C(c2c(C)cc(C)c(Br)c2C)=C(O)C1=O | 36.7% |
| FC(F)(F)C1=NNC(c2ccc3ccccc3c2)=NN1 | 94% |
| NC(N)=N/N=C\c1ccc(OCc2ccccc2)cc1 | 83.4% |

| SMILES | growth |
| --- | --- |
| COc1ccc(NC(=O)C2c3ccccc3C(=O)N(CC(C)C)C2c2cccs2)cc1 (stereo not drawn) | 86.3% |
| NC(N)=N/N=C\c1cccc(OCc2ccccc2)c1 | 69.6% |
| CS(=O)(=O)Nc1cc(-c2cc3ncc(C#N)c(Nc4ccc(Oc5ccccc5)c(Cl)c4)c3s2)cnc1Cl | 62.7% |
| Cc1ccc(NC(=O)c2nc(S(C)(=O)=O)oc2-c2ccc(F)cc2)cc1Nc1ccc2ncn(C)c(=O)c2c1 | 19.3% |
| CC(=O)[C@H]1CC[C@H]2[C@@H]3CC[C@H]4CC=CC[C@]4(C)[C@H]3CC[C@]12C | 65.5% |
| COc1cccc(NC(=O)[C@H](C(C)C)n2c(=O)[nH]c3ccccc3c2=O)c1 | 98.6% |
| CC(C)N1CCN(c2ccncc2S(=O)(=O)N2CCN(C)CC2)CC1 | 102% |
| [O-]/[N+](=C\c1ccccc1)CC1(O)CCCCC1 | 97.2% |
| CCc1ccc(-c2ccc(NC3CCCCCC3)nn2)cc1S(N)(=O)=O | 99.4% |
| C[C@@H]1C[C@H](N)C[C@H](c2ccncc2NC(=O)c2ccc(F)c(-c3c(F)cccc3F)n2)C1 | 4.68% (active) |
| COC(=O)C(CCC(=O)CCl)N1C(=O)c2ccccc2C1=O (stereo not drawn) | -8.21% (active) |
| CCCCCCCCCCCCCCC(C(=O)OCC)C(=O)OCC | 104% |
| O=C(Nc1ccc2[nH]c3ccccc3c2c1)c1ccccc1Cl | 67.5% |
| CN(C)c1ccc(/C=C(\C#N)c2nc3ccccc3n2C)cc1 | 15.8% |
| O=C(CS)OCC(COC(=O)CS)(COC(=O)CS)COC(=O)CS | 90.6% |
| C#CC[C@@H]1C[C@]2(C)[C@H]3CC=C4[C@H]5[C@@H](C)[C@H](C)CC[C@]5(C(=O)NCCCCN)CC[C@@]4(C)[C@]3(C)CC[C@H]2C(C)(C)[C@H]1OC(C)=O | 5.75% (active) |
| CC(=O)N1N=C(c2ccc(C)cc2)CC1c1cn(-c2ccccc2)nc1-c1cccc(Nc2ccnc3cc(Cl)ccc23)c1 (stereo not drawn) | -11% (active) |
| CCN(CC)CCC(CNc1ccnc2cc(Cl)ccc12)c1ccc(O)cc1 (stereo not drawn) | 51.3% |
| CNC(=O)c1ccccc1Sc1ccc2c(/C=C/c3ccccn3)n[nH]c2c1 | 25.2% |

tested on: OVCAR-8 ovarian; experiment: as above; conditions: 10 µM unless noted

| SMILES | growth |
| --- | --- |
| COc1ccc(C2C3CCc4ccccc4C3=NN2C(=O)c2cc(OC)c(OC)c(OC)c2)cc1O (stereo not drawn) | 99.4% |
| CCOC(=O)c1ccc(NC(=O)NC2=NCCS2)cc1 | 27.1% |
| CC(C)COC(=O)NC(C)(C)C | 103% |
| Cn1c(=O)c2[nH]c(Cc3ccc4c(c3)OCO4)nc2n(C)c1=O | 105% |
| Nc1nc(N)c2c(n1)NC(c1sc(Cl)nc1Cl)CC(c1ccc3c(c1)OCO3)=N2 (stereo not drawn) | 40.5% |
| Cc1ccccc1N1C(c2ccccc2)=NNC12C=CC(=O)c1c(O)cccc12 (stereo not drawn) | 60.1% |
| Nc1nc(N)c2c(n1)NC(c1sc(Cl)nc1Cl)CC(c1ccccc1)=N2 (stereo not drawn) | 60.7% |
| C=C1NC(=O)C(C(C)CC)NC(=O)C2CSCC(NC(=O)CCC(=O)O)C(=O)NC(Cc3ccccc3)C(=O)NC(C)C(=O)NC(CC(C)CC)C(=O)NC(C(=O)NC(Cc3ccccc3)C(=O)N3CCCC3C(=O)N2)C(C)OC(=O)C(CO)NC(=O)C(C(O)COC)N(C)C(=O)C(C(C)C)NC(=O)C(CC(C)CC)NC1=O (stereo not drawn) | 12.9% [6 µM] |
| Cc1nc2c(-c3cnc(N)nc3)nc(N3CCOCC3)nc2n1C(C)C | -8.95% (active) |
| C=CC[C@]1(O)CC[C@H]2[C@@H]3CCc4cc(O)ccc4[C@H]3CC[C@@]21C | 94.9% |
| COS(=O)(=O)CCN(CCOS(C)(=O)=O)S(C)(=O)=O | 94.9% |
| Cc1nc2ccc(Nc3nc(NCCN4CCOCC4)nc(Nc4ccc(F)cc4)n3)cc2n1Cc1ccccc1 | 50.2% |
| COC1CC(N)C2OC(c3ccccc3)OCC2O1 (stereo not drawn) | 98.4% |
| COc1ccc2[nH]cc(C(c3ccc(Cl)cc3)N3CCCC3)c2c1 (stereo not drawn) | 94.8% |
| CCOP(=O)(O)OP(=O)(O)OCC | 119% |
| COc1cccc(/C=N/N=C(N)N)c1 | 100% |
| COc1ccc(C2CC(c3ccc(Nc4ccnc5cc(Cl)ccc45)cc3)=NN2c2ccccc2)cc1 (stereo not drawn) | 95.4% |
| CC1=C(O)C(=O)C(c2c(C)cc(C)c(Br)c2C)=C(O)C1=O | 68.4% |
| FC(F)(F)C1=NNC(c2ccc3ccccc3c2)=NN1 | 97.4% |
| NC(N)=N/N=C\c1ccc(OCc2ccccc2)cc1 | 89.1% |

| SMILES | growth |
| --- | --- |
| COc1ccc(NC(=O)C2c3ccccc3C(=O)N(CC(C)C)C2c2cccs2)cc1 (stereo not drawn) | 89.1% |
| NC(N)=N/N=C\c1cccc(OCc2ccccc2)c1 | 89.3% |
| CS(=O)(=O)Nc1cc(-c2cc3ncc(C#N)c(Nc4ccc(Oc5ccccc5)c(Cl)c4)c3s2)cnc1Cl | 50.6% |
| Cc1ccc(NC(=O)c2nc(S(C)(=O)=O)oc2-c2ccc(F)cc2)cc1Nc1ccc2ncn(C)c(=O)c2c1 | 30.6% |
| CC(=O)[C@H]1CC[C@H]2[C@@H]3CC[C@H]4CC=CC[C@]4(C)[C@H]3CC[C@]12C | 94.3% |
| COc1cccc(NC(=O)[C@H](C(C)C)n2c(=O)[nH]c3ccccc3c2=O)c1 | 96.9% |
| CC(C)N1CCN(c2ccncc2S(=O)(=O)N2CCN(C)CC2)CC1 | 103% |
| [O-]/[N+](=C\c1ccccc1)CC1(O)CCCCC1 | 99.5% |
| CCc1ccc(-c2ccc(NC3CCCCCC3)nn2)cc1S(N)(=O)=O | 102% |
| C[C@@H]1C[C@H](N)C[C@H](c2ccncc2NC(=O)c2ccc(F)c(-c3c(F)cccc3F)n2)C1 | 62.6% |
| COC(=O)C(CCC(=O)CCl)N1C(=O)c2ccccc2C1=O (stereo not drawn) | 59.2% |
| CCCCCCCCCCCCCCC(C(=O)OCC)C(=O)OCC | 103% |
| O=C(Nc1ccc2[nH]c3ccccc3c2c1)c1ccccc1Cl | 72.4% |
| CN(C)c1ccc(/C=C(\C#N)c2nc3ccccc3n2C)cc1 | 40.3% |
| O=C(CS)OCC(COC(=O)CS)(COC(=O)CS)COC(=O)CS | 82.2% |
| C#CC[C@@H]1C[C@]2(C)[C@H]3CC=C4[C@H]5[C@@H](C)[C@H](C)CC[C@]5(C(=O)NCCCCN)CC[C@@]4(C)[C@]3(C)CC[C@H]2C(C)(C)[C@H]1OC(C)=O | 63.7% |
| CC(=O)N1N=C(c2ccc(C)cc2)CC1c1cn(-c2ccccc2)nc1-c1cccc(Nc2ccnc3cc(Cl)ccc23)c1 (stereo not drawn) | 46.4% |
| CCN(CC)CCC(CNc1ccnc2cc(Cl)ccc12)c1ccc(O)cc1 (stereo not drawn) | 92.2% |
| CNC(=O)c1ccccc1Sc1ccc2c(/C=C/c3ccccn3)n[nH]c2c1 | 28.4% |
